Reference: PubChem BioAssay AID1030 (National Center for Advancing Translational Sciences (NCATS), 2008)
The campaign covered roughly 220,000 compounds. About 16,000 (7.3%) were called active. Not shown: some 25% with an inconclusive outcome. Calls follow the shape of the dose curve; as a rule, active = well fitted inhibition curve with a large enough effect (not every such curve was filed as active); inconclusive = small, poorly fitted or top-dose-only effect, or another doubt; inactive = no such curve, though single readings can be large or run the other way. The full list was thinned out, with actives kept by preference.

Molecular target: Aldehyde dehydrogenase 1A1 (Homo sapiens) (UniProt P00352)
Sequence (P00352 whole entry, looked up): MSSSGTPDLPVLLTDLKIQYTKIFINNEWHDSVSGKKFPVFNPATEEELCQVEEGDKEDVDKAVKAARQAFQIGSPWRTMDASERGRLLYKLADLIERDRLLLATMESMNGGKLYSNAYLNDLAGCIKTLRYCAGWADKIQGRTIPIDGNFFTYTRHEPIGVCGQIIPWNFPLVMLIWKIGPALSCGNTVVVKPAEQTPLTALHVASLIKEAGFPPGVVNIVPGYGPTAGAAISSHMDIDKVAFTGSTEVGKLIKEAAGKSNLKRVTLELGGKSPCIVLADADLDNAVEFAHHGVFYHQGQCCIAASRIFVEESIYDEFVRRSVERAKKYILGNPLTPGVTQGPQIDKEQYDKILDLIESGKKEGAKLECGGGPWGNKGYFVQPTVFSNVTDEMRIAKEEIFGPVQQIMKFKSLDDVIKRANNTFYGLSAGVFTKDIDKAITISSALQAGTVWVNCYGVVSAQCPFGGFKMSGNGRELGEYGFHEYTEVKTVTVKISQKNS
Assay: qHTS Assay for Inhibitors of Aldehyde Dehydrogenase 1 (ALDH1A1);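 as to activity, negative = inhibition: plate controls were no enzyme wells and a reference inhibitor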
Details: Purified ALDH1A1, NADH fluorescence, propionaldehyde substrate; series mostly up to 75.3 µM; activity, negative = inhibition: at the top concentration
Potency is read from the fitted curve at half-maximal effect.

Row | SMILES | activity, negative = inhibition | Potency
1 | Cc1nn(Cc2ccccc2)c2c1C(c1ccccc1)C(C#N)=C(N)O2 (stereo not drawn) | – | 7.08 µM (active)
2 | CCOC(=O)c1ccc(N2C(=O)CC(N3CC(C)OC(C)C3)C2=O)cc1 (stereo not drawn) | – | 7.94 µM (active)
3 | C=CCN1c2ccccc2[C@]23C[C@@H](C(=O)OC)N(S(=O)(=O)c4ccc([N+](=O)[O-])cc4)C2=NC(C(=O)OC)=C(C(=O)OC)[C@H]13 | -3.11% [at 13.5 µM] (inactive) | –
4 | Cc1ccc(-c2cn(S(=O)(=O)c3cccc([N+](=O)[O-])c3)nc2N)cc1 | 4.26% (inactive) | –
5 | COCCNC(=S)Nc1cc(S(=O)(=O)N2CCOCC2)ccc1N1CCCCC1 | – | 5.01 µM (active)
6 | COCC(C)NC(=O)c1ccc(Cl)c(Cl)c1 (stereo not drawn) | 3.63% (inactive) | –
7 | COc1cccc2c1OCC(CN1CCN(C3CCCCC3)C(CCO)C1)=C2 (stereo not drawn) | -1.04% (inactive) | –
8 | CCOCCCNC(=O)C(=O)NCCCOCC | 8.26% (inactive) | –
9 | Cc1ccc(C(=O)NNC(=O)c2cccs2)cc1 | 15.8% (inactive) | –
10 | CCOC(=O)C1CCN(C(=O)C2(NC(=O)Nc3cccc(F)c3)CCCCC2)CC1 | 4.32% (inactive) | –
11 | Cc1ccc2c(c1)C1CN(C)CCC1N2C(=S)Nc1ccc(Cl)cc1Cl (stereo not drawn) | -11.2% (inactive) | –
12 | COCCNC(=S)N1CCC(NC(=O)C23CC4CC(CC(C4)C2)C3)CC1 | 3.85% (inactive) | –
13 | Cc1ccc(S(=O)(=O)NC(=O)N2CCCN(Cc3ccc(F)cc3)CC2)cc1 | 8.46% (inactive) | –
14 | C[C@@H]1CC[C@]2(O[C@@H](CCO)C[C@H](O)[C@H]2O)O1 | -4.09% (inactive) | –
15 | Cc1c(C(=O)N/N=C/c2ccccc2)[nH]c2c([N+](=O)[O-])cccc12 | 8.46% (inactive) | –
16 | COc1cccc(-n2c(SCC(=O)c3c[nH]c4ccccc34)nc3ccccc3c2=O)c1 | 15.6% (inactive) | –
17 | Cn1sc(=O)c2cc(S(=O)(=O)NC3CC3)ccc21 | – | 0.501 µM (active)
18 | CCCCOCCCNC(=O)c1ccccc1OCC | 3.62% (inactive) | –
19 | Cc1[nH]n(C)c(=O)c1N=Nc1ccc(S(C)(=O)=O)cc1 | 7.33% (inactive) | –
20 | CC(C)(C)n1ncc2c(=O)n(Cc3ccc(Cl)cc3)cnc21 | 10.7% (inactive) | –
21 | CCOC(=O)C1CCCN(C(=O)/C=C/c2ccc(OC)cc2)C1 (stereo not drawn) | – | 22.4 µM (active)
22 | CCC(C)NCC(=O)Nc1ccc([N+](=O)[O-])cc1C(=O)Nc1ccccc1F (stereo not drawn) | 9.71% (inactive) | –
23 | CCc1ccccc1NC(=O)c1cccs1 | – | 25.1 µM (active)
24 | CC(C)(C)C(=O)NCCCNc1ccc([N+](=O)[O-])cc1 | -7.51% (inactive) | –
25 | Cc1ccc(CN2CCN(Cc3ccccc3-c3ccco3)CC2CCO)o1 (stereo not drawn) | 8.18% (inactive) | –
26 | Cc1ccc(OCC(=O)Nc2ccc(S(=O)(=O)Nc3ccccn3)cc2)cc1 | -0.623% (inactive) | –
27 | Cn1c(=O)c2c(nc(NCCc3ccccc3)n2Cc2ccccc2)n(C)c1=O | 4.03% (inactive) | –
28 | COc1ccc(S(=O)(=O)NCC2CCCN(C(=O)c3occc3C)C2)cc1 (stereo not drawn) | – | 4.47 µM (active)
